# Counter-ions that a name gives are not always drawn.
# Test system: U-2932
# Experiment: growth inhibition by drug plus 177Lu-lilotomab satetraxetan (1 - RLU/untreated control) (fraction); higher = stronger inhibition
# Conditions: 10 nM; time (day): 4; 177Lu-lilotomab satetraxetan 1 ug/ml
# How it was run: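 RIVA or U-2932 cells, untreated or pretreated 18 h with a radiolabelled anti-CD37 antibody conjugate (~600 MBq/mg; 0.5 µg/ml RIVA, 1 µg/ml U-2932), were washed and seeded at 3,000 cells/well on plates pre-printed with the Selleck Cambridge Cancer Compound library. Doses were 10/100 nM (RIVA) or 10/1,000 nM (U-2932). RealTime-Glo luminescence was read daily from day 3 after 1 h at 37°C. Growth inhibition is 1 − RLU/mean of 48 untreated no-drug wells per plate.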
row,SMILES,growth inhibition by drug plus 177Lu-lilotomab satetraxetan
1,Nc1nc2[nH]cc(CCc3ccc(C(=O)N[C@@H](CCC(=O)O)C(=O)O)cc3)c2c(=O)[nH]1 [Pemetrexed],-0.0226
2,COc1cc2nccc(Oc3ccc(NC(=O)Nc4cc(C)on4)c(Cl)c3)c2cc1OC [Tivozanib (AV-951)],0.0836
3,CCC(=O)N1CCN(c2ccc(-n3c(=O)ccc4cnc5ccc(-c6cnc7ccccc7c6)cc5c43)cc2C(F)(F)F)CC1 [Torin 1],0.161
4,COc1cccc2c1C(=O)c1c(O)c3c(c(O)c1C2=O)C[C@@](O)(C(=O)CO)C[C@@H]3O[C@H]1C[C@H](N)[C@@H](O)[C@H](C)O1 [Epirubicin Hydrochloride],0.323
5,Clc1ccc(Nc2nnc(Cc3ccncc3)c3ccccc23)cc1 [Vatalanib dihydrochloride (PTK787)],0.0115
6,COc1cc2nccc(Oc3ccc(NC(=O)C4(C(=O)Nc5ccc(F)cc5)CC4)cc3)c2cc1OC [XL-184 free base (Cabozantinib)],0.083
7,C[C@@H](O[C@H]1OCCN(Cc2n[nH]c(=O)[nH]2)[C@H]1c1ccc(F)cc1)c1cc(C(F)(F)F)cc(C(F)(F)F)c1 [Aprepitant (MK-0869)],-0.123
8,COc1cc2c(cc1O)CC[C@@H]1[C@@H]2CC[C@]2(C)[C@@H](O)CC[C@@H]12 [2-Methoxyestradiol],-0.0531
9,CNCc1ccc(-c2[nH]c3cc(F)cc4c3c2CCNC4=O)cc1,0.0426
10,CC[C@@]1(O)C(=O)OCc2c1cc1n(c2=O)Cc2cc3c(CN(C)C)c(O)ccc3nc2-1 [Topotecan HCl],0.516

# Source: the supplement of paper PMC6897291
